Data taken from ChEMBL document CHEMBL1961873, “Compounds: GSK PKIS; Assays: Nanosyn kinase panel” (2012).

Tests used:
[1] = target: T1, Ephrin type-B receptor 2 (Homo sapiens) (UniProt P29323); conditions: at 1 µM
T1 sequence (whole entry): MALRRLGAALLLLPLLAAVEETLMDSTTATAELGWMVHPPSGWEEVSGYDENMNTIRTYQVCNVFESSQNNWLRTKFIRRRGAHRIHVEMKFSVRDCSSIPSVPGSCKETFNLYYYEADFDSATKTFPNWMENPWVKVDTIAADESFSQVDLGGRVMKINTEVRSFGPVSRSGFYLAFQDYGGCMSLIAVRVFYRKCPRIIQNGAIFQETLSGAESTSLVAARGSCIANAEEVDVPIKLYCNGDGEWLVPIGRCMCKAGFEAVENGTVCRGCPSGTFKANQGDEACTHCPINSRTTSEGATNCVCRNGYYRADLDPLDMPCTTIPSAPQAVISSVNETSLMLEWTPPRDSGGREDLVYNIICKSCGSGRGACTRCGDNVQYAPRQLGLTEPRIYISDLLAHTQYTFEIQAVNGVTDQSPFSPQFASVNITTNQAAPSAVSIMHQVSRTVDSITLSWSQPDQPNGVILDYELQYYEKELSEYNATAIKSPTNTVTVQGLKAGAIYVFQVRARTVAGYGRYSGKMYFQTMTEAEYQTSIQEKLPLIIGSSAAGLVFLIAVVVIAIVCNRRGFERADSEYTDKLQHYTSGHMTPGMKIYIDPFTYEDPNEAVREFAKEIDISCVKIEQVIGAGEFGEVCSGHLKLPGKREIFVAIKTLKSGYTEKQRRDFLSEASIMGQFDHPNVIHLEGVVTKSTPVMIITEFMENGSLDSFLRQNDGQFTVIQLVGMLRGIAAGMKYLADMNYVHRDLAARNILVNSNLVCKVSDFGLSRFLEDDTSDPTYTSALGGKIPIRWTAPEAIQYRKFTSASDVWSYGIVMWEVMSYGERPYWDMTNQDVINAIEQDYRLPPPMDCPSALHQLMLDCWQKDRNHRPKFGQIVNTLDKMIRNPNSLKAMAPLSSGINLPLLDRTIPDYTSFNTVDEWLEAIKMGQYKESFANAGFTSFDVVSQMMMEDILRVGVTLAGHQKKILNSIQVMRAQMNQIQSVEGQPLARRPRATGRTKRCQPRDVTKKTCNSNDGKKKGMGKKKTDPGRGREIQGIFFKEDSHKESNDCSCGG

[2] = target: T2, Ephrin type-B receptor 3 (Homo sapiens) (UniProt P54753); conditions: at 0.1 µM
T2 sequence (whole entry): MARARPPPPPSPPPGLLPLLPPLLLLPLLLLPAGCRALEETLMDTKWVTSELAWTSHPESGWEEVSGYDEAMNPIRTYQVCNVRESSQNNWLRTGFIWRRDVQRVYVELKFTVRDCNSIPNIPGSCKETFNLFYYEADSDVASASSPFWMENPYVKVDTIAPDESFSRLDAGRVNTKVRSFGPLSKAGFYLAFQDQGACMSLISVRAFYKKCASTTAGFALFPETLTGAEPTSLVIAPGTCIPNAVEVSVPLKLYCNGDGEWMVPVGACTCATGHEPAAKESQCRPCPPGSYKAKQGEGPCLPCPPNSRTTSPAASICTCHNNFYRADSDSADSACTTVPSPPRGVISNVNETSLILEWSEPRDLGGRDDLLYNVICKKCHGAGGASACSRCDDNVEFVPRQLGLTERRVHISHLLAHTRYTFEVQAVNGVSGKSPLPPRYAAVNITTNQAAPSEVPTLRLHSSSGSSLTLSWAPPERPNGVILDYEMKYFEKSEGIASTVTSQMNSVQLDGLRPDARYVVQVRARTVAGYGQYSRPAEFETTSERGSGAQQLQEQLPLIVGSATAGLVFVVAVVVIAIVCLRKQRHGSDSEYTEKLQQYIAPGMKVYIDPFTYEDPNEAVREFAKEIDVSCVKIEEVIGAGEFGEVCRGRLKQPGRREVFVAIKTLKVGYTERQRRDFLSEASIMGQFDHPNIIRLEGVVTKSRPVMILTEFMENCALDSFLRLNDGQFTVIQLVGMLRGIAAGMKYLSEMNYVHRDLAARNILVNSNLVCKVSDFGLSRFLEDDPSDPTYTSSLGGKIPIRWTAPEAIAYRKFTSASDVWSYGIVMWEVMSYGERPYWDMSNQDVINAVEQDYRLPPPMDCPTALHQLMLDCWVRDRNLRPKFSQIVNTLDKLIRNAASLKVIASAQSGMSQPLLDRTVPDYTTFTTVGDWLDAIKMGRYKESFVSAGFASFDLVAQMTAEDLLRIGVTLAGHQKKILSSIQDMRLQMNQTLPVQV

[3] = target: T2, Ephrin type-B receptor 3 (Homo sapiens); conditions: at 1 µM
[4] = target: T3, Ephrin type-B receptor 4 (Homo sapiens) (UniProt P54760); conditions: at 0.1 µM
T3 sequence (whole entry): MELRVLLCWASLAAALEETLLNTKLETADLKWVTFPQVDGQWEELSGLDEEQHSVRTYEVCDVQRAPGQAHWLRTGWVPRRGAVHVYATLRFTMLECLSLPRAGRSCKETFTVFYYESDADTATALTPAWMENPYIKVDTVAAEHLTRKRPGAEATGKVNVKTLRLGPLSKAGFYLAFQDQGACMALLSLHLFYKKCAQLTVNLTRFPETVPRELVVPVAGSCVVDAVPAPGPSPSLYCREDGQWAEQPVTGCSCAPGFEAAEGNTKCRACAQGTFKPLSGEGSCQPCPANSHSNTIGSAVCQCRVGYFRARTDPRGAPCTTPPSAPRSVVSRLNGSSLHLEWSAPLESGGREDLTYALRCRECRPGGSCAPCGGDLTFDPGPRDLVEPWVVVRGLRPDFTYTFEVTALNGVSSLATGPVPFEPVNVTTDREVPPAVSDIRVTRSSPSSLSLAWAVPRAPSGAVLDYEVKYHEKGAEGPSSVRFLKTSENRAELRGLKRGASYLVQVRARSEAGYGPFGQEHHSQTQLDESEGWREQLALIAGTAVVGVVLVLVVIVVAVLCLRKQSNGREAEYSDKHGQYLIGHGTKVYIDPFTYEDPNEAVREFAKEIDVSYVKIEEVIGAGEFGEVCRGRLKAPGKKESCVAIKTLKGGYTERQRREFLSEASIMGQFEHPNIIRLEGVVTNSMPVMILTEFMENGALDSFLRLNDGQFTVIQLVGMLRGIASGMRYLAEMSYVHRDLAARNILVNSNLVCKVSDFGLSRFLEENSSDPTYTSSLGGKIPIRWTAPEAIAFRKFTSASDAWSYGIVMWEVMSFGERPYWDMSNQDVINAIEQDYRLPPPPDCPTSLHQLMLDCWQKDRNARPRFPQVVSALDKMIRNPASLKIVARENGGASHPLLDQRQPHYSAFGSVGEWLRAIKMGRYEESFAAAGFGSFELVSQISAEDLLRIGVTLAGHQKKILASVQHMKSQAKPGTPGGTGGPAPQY

[5] = target: T3, Ephrin type-B receptor 4 (Homo sapiens); conditions: at 1 µM
[6] = target: Receptor tyrosine-protein kinase erbB-2 (Homo sapiens) (UniProt P04626); conditions: at 0.1 µM
[7] = target: Receptor tyrosine-protein kinase erbB-2 (Homo sapiens) (UniProt P04626); conditions: at 1 µM
[8] = target: Receptor tyrosine-protein kinase erbB-4 (Homo sapiens) (UniProt Q15303); conditions: at 0.1 µM
[9] = target: Receptor tyrosine-protein kinase erbB-4 (Homo sapiens) (UniProt Q15303); conditions: at 1 µM
[10] = target: Tyrosine-protein kinase Fer (Homo sapiens) (UniProt P16591); conditions: at 0.1 µM
[11] = target: Tyrosine-protein kinase Fer (Homo sapiens) (UniProt P16591); conditions: at 1 µM
[12] = target: Tyrosine-protein kinase Fes/Fps (Homo sapiens) (UniProt P07332); conditions: at 0.1 µM
[13] = target: Tyrosine-protein kinase Fes/Fps (Homo sapiens) (UniProt P07332); conditions: at 1 µM
[14] = target: Fibroblast growth factor receptor 1 (Homo sapiens) (UniProt P11362); conditions: at 0.1 µM
[15] = target: Fibroblast growth factor receptor 1 (Homo sapiens) (UniProt P11362); conditions: at 1 µM
[16] = target: Fibroblast growth factor receptor 2 (Homo sapiens) (UniProt P21802); conditions: at 0.1 µM
[17] = target: Fibroblast growth factor receptor 2 (Homo sapiens) (UniProt P21802); conditions: at 1 µM
[18] = target: Fibroblast growth factor receptor 3 (Homo sapiens) (UniProt P22607); conditions: at 0.1 µM
[19] = target: Fibroblast growth factor receptor 3 (Homo sapiens) (UniProt P22607); conditions: at 1 µM
[20] = target: Fibroblast growth factor receptor 4 (Homo sapiens) (UniProt P22455); conditions: at 0.1 µM;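 note: values are mean percent inhibition of FGFR4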
Fibroblast growth factor receptor 4 (Homo sapiens), sequence (P22455 22-802 limits assumed): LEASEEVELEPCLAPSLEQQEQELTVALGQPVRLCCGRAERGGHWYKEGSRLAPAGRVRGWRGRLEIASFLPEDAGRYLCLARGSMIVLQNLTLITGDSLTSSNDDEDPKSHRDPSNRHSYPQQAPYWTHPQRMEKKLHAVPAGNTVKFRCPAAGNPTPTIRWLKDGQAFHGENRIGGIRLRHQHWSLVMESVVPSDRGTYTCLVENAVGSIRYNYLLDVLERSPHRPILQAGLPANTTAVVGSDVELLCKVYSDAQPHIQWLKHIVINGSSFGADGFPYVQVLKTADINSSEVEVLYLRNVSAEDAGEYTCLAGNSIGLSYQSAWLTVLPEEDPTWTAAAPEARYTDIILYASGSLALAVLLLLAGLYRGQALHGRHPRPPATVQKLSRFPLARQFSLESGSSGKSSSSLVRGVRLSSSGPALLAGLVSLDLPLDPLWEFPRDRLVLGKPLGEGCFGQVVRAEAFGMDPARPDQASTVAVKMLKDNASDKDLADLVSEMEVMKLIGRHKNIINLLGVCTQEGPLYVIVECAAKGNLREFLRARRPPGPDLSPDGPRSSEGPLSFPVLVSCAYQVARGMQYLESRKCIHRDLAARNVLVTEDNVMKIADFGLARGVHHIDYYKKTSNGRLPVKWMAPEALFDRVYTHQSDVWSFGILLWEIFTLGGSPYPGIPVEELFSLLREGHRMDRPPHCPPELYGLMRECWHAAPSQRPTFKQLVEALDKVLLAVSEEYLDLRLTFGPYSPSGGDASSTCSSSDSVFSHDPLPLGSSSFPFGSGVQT

Receptor tyrosine-protein kinase erbB-4 (Homo sapiens), sequence (Q15303 whole entry): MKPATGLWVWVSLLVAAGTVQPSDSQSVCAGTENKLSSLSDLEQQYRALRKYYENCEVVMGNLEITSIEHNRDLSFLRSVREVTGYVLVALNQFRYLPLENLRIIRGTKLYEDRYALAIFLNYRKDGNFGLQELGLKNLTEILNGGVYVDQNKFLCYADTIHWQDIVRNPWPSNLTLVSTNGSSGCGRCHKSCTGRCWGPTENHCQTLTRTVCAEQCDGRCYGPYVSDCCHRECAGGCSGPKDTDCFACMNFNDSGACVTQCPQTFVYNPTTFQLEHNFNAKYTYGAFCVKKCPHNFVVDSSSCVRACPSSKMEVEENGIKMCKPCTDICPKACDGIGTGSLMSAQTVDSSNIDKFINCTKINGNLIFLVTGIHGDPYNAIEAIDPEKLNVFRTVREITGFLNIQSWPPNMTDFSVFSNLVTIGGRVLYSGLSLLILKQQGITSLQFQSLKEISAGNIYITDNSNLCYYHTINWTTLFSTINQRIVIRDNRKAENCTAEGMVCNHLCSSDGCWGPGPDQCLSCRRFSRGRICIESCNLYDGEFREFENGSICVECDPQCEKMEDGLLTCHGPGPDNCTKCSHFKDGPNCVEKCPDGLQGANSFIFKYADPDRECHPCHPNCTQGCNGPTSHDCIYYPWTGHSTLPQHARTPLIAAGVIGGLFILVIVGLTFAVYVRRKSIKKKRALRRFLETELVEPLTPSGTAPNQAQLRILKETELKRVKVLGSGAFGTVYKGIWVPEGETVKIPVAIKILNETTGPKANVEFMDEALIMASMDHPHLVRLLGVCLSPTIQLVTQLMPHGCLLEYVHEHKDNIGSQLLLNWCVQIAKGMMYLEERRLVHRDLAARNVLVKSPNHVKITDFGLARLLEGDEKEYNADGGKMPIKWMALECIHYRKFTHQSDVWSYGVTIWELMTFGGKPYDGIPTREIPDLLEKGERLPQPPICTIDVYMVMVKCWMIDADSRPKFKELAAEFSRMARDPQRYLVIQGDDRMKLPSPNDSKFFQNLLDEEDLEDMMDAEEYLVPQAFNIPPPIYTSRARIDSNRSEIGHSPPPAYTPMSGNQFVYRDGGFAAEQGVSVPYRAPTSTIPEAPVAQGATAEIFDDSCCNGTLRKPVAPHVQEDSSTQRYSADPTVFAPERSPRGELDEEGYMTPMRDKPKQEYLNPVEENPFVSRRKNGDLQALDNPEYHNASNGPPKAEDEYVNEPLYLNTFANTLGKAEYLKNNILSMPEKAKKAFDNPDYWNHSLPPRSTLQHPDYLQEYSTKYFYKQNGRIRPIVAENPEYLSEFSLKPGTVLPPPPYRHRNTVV
Tyrosine-protein kinase Fer (Homo sapiens), sequence (P16591 whole entry, looked up): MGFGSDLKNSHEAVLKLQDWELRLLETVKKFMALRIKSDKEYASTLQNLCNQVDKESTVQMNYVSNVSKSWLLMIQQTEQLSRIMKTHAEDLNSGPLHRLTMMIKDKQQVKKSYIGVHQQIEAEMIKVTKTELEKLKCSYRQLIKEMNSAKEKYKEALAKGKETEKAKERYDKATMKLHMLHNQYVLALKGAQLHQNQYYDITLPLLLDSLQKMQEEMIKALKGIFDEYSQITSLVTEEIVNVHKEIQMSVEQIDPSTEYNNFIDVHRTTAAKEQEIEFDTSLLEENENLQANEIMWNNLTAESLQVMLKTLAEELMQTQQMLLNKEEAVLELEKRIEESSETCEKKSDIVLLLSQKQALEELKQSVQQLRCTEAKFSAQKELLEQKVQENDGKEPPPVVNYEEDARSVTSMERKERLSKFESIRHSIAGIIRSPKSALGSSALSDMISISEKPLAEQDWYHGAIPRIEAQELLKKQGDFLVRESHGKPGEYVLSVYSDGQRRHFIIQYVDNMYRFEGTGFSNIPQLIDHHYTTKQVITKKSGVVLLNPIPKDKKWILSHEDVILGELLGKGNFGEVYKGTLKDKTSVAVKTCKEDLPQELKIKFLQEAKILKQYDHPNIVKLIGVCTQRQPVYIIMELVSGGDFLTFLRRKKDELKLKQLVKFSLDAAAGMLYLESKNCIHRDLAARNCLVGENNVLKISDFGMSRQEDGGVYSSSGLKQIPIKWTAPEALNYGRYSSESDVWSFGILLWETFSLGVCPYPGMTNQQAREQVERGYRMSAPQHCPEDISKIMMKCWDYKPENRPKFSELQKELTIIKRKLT
Tyrosine-protein kinase Fes/Fps (Homo sapiens), sequence (P07332 whole entry): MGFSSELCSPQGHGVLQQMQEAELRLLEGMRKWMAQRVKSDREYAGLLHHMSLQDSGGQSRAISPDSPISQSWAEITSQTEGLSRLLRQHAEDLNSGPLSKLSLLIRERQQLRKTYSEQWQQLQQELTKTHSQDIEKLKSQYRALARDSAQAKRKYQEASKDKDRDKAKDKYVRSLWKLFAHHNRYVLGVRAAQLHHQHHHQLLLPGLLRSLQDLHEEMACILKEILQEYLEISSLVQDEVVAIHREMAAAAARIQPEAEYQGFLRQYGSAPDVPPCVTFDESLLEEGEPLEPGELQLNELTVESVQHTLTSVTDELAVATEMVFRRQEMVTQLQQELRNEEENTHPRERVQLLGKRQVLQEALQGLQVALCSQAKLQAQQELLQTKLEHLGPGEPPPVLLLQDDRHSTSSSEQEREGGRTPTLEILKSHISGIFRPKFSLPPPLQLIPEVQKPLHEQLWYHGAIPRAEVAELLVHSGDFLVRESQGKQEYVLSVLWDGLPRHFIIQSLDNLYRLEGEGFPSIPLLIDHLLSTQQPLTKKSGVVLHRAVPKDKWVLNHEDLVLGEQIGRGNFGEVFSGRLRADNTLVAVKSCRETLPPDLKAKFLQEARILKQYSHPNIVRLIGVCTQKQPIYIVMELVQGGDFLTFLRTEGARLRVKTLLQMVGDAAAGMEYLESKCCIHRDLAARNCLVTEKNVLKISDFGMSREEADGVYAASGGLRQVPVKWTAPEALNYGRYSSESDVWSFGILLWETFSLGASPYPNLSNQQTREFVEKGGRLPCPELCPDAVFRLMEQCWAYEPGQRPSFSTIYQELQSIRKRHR
Receptor tyrosine-protein kinase erbB-2 (Homo sapiens), sequence (P04626 whole entry): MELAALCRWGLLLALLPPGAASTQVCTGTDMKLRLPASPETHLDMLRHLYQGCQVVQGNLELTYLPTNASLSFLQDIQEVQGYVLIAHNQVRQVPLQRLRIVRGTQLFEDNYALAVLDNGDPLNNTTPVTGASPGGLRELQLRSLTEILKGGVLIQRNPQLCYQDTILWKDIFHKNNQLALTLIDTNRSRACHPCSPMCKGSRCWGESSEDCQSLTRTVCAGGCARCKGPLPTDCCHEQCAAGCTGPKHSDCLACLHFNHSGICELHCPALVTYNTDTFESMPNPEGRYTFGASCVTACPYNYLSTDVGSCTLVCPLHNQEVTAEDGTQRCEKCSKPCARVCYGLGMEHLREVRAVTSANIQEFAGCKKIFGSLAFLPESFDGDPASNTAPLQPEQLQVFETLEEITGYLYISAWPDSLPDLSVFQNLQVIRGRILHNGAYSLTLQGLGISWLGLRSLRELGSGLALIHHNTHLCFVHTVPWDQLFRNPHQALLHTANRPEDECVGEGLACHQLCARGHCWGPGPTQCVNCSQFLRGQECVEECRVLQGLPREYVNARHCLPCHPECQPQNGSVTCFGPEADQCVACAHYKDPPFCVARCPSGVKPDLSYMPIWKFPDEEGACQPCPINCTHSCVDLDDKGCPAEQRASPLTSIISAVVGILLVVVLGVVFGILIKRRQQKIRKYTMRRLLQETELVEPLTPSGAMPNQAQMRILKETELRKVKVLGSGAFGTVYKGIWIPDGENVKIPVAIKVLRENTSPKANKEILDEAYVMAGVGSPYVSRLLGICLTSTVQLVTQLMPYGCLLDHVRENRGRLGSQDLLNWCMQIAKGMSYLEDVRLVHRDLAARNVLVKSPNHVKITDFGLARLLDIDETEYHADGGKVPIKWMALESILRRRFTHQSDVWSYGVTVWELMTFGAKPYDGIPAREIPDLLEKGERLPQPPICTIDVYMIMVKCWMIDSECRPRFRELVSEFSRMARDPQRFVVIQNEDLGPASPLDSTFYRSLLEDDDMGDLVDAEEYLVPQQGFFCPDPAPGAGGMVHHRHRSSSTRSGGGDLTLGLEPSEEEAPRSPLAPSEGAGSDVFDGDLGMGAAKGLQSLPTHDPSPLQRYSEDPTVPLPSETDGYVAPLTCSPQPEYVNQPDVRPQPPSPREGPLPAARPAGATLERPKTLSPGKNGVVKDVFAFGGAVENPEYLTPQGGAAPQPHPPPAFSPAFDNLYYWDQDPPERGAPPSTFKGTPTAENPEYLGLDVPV

| Compound | inhibition [1] | inhibition [2] | inhibition [3] | inhibition [4] | inhibition [5] | inhibition [6] | inhibition [7] | inhibition [8] | inhibition [9] | inhibition [10] | inhibition [11] | inhibition [12] | inhibition [13] | inhibition [14] | inhibition [15] | inhibition [16] | inhibition [17] | inhibition [18] | inhibition [19] | inhibition [20] |
| --- | --- | --- | --- | --- | --- | --- | --- | --- | --- | --- | --- | --- | --- | --- | --- | --- | --- | --- | --- | --- |
| CCc1cccc(NC(=O)Nc2ccc(Oc3ccc4nc(NC(=O)OC)[nH]c4c3)cc2)c1 | 63% | 6.29% | 3.66% | 15.7% | 27.5% | 0.27% | 7% | 9.67% | 15.3% | 3.85% | 1.84% | 0.9% | 0.62% | -3.46% | 3.26% | 3.25% | 8.89% | 3.09% | 6.95% | 4.21% |
| Cc1nnc(-c2ccc(C)c(-c3ccc(C(=O)Nc4cccc(C#N)c4)cc3)c2)o1 | 8.63% | 4.01% | 4.32% | 1.3% | 1.73% | 2.71% | 2.09% | 11% | 16.2% | 2% | 1.72% | 0.91% | 2.11% | -1.37% | 1.5% | 1.7% | 4.97% | 2.6% | 3.98% | 2.08% |
| CCn1c(-c2nonc2N)nc2ccncc21 |  | 2.91% | -1.68% | -0.26% | 0.27% | 0.8% | -4.21% | 7.5% | 9.71% | 2.5% | 0.13% | 0.83% | 1.98% | 0.47% | -1.46% | -0.14% | 4.73% | 0.49% | 0.64% | -8.14% |
| CNC(=O)c1cncc(/C=C/c2c(Cl)cccc2Cl)c1 | 29.2% | -2.12% | 2.92% | 2.4% | 74.1% | 3.2% | 3.13% | -0.22% | 8.83% | 0.6% | 5.39% | 2.89% | 4.62% | 1.94% | -1.56% | 3.82% | 7.15% | 5.62% | 1.39% | 1.14% |
| NCc1ccc(-c2nc(-c3ccc(Cl)c(O)c3)c(-c3ccncc3)[nH]2)cc1 | 8.63% | 5.47% | 12.8% | 3.82% | 9.77% | -0.58% | -0.9% | 11.1% | 28.9% | 0.8% | 2.5% | 0.2% | 1.79% | -0.32% | 1.38% | -0.38% | 6.76% | 0.23% | 5.11% | -5.87% |
| CCn1c(-c2nonc2N)nc2c(N3CCCC3)nccc21 | -2.7% | -2.28% | -3.63% | -1.4% | -1.17% | -5.46% | -0.23% | -3.28% | -2.19% | 2.26% | 2.34% | -2.72% | -3.78% | -3.71% | -1.9% | -4% | -1.03% | 0.34% | -0.31% | 3.05% |
| COc1cc2ncn(-c3cc(O[C@@H](C)c4ccccc4Cl)c(C(N)=O)s3)c2cc1OC | 14.1% | 3.27% | 3.66% | 1.67% | 4.23% | 0.23% | 6.51% | 6.3% | 14.2% | 6.4% | 8.42% | 3.85% | 2.83% | 2.01% | 17.2% | 7.05% | 21.9% | 6.87% | 24.3% | 0.49% |
| CC(C)=Cc1cccc2c1/C(=N/Nc1ccc(S(N)(=O)=O)cc1)C(=O)N2 | 5.84% | 2.65% | -0.21% | 1.72% | 2.38% | 0.59% | 4.72% | 5.98% | 4.74% | 3.57% | 20.1% | 0.31% | 2.29% | -0.4% | 14.7% | 3.88% | 36.8% | 3.36% |  | 4.09% |
| CCn1c(-c2nonc2N)nc2c(C#CC(C)(C)O)nc(OC[C@@H](N)c3ccccc3)cc21 | 12.1% | 0.34% | -0.22% | -2.4% | 1.73% | -1.67% | -0.37% | -4.79% | -4.06% |  | 4.88% | -0.53% | 5.13% | -3.47% | 5.43% | -3.01% | 0.85% | -1.33% | -0.5% | 2.3% |
| CCCN1CCC(Oc2cc(Nc3nc(Nc4cccc(F)c4C(N)=O)c4cc[nH]c4n3)c(OC)cc2Cl)CC1 | 13.7% | 1.47% | -1.18% | -0.64% | 0.69% | 0.9% | 1.3% | 0.71% | 0.3% | 3.76% | 16% | 0.64% | 8.02% | 0.06% | 3.54% | -2.81% | 3.3% | 0.52% | 0.96% | 0.71% |
| CN(C)c1cc2c(Nc3ccc4nc(Cc5ccccc5)[nH]c4c3)ncnc2cn1 | 15.3% | 4.07% | 4.22% | 4.92% | 3.25% | 20% | 67.7% | 101% | 99.7% | 5.55% | 10.5% | 3.37% | 3.11% | 8.38% | 15.2% | 5.58% | 10.4% | 7.84% | 11.4% | 2.81% |
